Measured values from PubChem BioAssay.
The source made the active and inactive calls.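 Rule for the calls: active = fluorescence ratio normalized to control raised more than 50% in primary screen plus both repeat runs; inactive = the rest.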

system: TRPC4 beta (transient receptor potential cation channel C4), mouse; assay: activators of mouse TRPC4 channel, confirmation, cell-based, Fluo4 calcium, HEK293 TRPC4beta/mu-opioid, duplicates, 10 µM (AID 2426); settings: Fluo4 calcium fluorescence, at 10 µM

Compound	outcome
CN(C)CCCN(Cc1cc2cc3c(cc2[nH]c1=O)OCO3)C(=S)NCc1ccco1	inactive
Cc1cc(OCC(=O)Nc2ccc(N3CCN(C)CC3)cc2)ccc1Cl	inactive
O=C(Nc1ccccc1Oc1cccnc1)C1CCCN(Cc2ccc(F)cc2)C1 (stereo not given)	inactive
Cc1ncsc1CCOC(=O)c1cccc([N+](=O)[O-])c1	inactive
N#C/C(=N\Nc1cccc([N+](=O)[O-])c1)C(=O)c1ccc(Br)cc1	inactive
CC(NC(=O)c1ccco1)C(c1cccs1)N1CCN(c2ccccc2)CC1 (stereo not given)	inactive
O=C(Cc1ccccc1[N+](=O)[O-])OCc1cccc([N+](=O)[O-])c1	inactive
CCOc1cc(CNCCCN2CCOCC2)cc(Br)c1OCc1ccccc1Cl	inactive
O=C(NCCN1CCOCC1)c1cc2sccc2n1Cc1ccc(F)cc1	inactive
Cn1c(-c2ccc(F)cc2)cnc1NCc1ccc(F)cc1F	inactive
Cc1[nH]c2ccc(C(=O)OC(C)C(=O)N(C)c3ccccc3)cc2c1C (stereo not given)	inactive
COc1cc(/C=C2\SC(=O)N(c3ccccc3Cl)C2=O)cc([N+](=O)[O-])c1O	inactive
Cc1ccc2nc(C)cc(Nc3ccc4c(c3)OCCO4)c2c1	inactive
CC1CCN(CCCOc2ccc(OCc3ccccc3)cc2)CC1	inactive
COCCn1c(SCC(=O)c2ccccc2)nc2ccccc2c1=O	inactive
O=C(c1ccco1)N1CCN(C/C=C/c2ccccc2)CC1	inactive
Nc1cc(N2CCCCC2)c([N+](=O)[O-])cc1Cl	inactive
Cc1cc(Cl)c2oc(C(=O)N(C)Cc3nccn3C)c(C)c2c1	inactive
COc1ccccc1C(=O)Nc1ccc2c(c1)CCCN2C(=O)c1cccs1	inactive
COCCNc1c2c(nc3ccccc13)CCC2	inactive

Compound	outcome
Cc1onc(-c2c(F)cccc2Cl)c1C(=O)N(C)CC(=O)Nc1cccc(F)c1	inactive
Cc1cc(C)c(S(=O)(=O)c2ccccc2C)c(OCC(C)(C)C)n1	inactive
CCCn1c(=O)c2ccccc2n2c(SCCOc3ccccc3)nnc12	inactive
CCOc1ccccc1N(C(=O)c1snc(C(N)=O)c1N)C(C(=O)NCc1ccccc1)c1ccc(O)cc1 (stereo not given)	inactive
Cc1oc(-c2ccoc2)nc1CN(Cc1ccccc1)CC1CC1	inactive
CCCN1CN(Cc2ccco2)c2nc3ccccc3n2C1	inactive
O=C(O)c1ccc(CSc2nc(-c3ccc(Cl)cc3)cc(C(F)(F)F)n2)cc1	inactive
CCCCc1nc2ccccc2c(N)c1CCC (tested in a mixture with another compound)	inactive
CCOC(=O)c1c(NC(=O)/C=C/C(=O)O)sc(C)c1-c1ccc(C(C)(C)C)cc1	inactive
C=C(C)Cn1c(SCC)nc2ccccc2c1=O	inactive
O=C(Nc1ccccc1N1CCN(C(=O)c2ccc(Cl)cc2)CC1)c1cccc([N+](=O)[O-])c1	inactive
CCOC(=O)C1(CCc2ccccc2)CCN(Cc2ccccn2)CC1	inactive
c1csc(CNc2nc(-c3cccs3)nc3ccccc23)c1	inactive
O=C(c1cccc(C(=O)N2CCN(c3ccccc3)CC2)c1)N1CCN(c2ccccc2)CC1	inactive
CCCCN(CCCC)/C(N)=N/c1nc(C)cc(C)n1	inactive
O=C(C1CCN(CC2CC=CCC2)CC1)N(CCc1ccccc1)Cc1ccccc1 (stereo not given)	inactive
CCOC(=O)c1c(NC(=O)C2CC(Cl)=CCC2C(=O)O)sc2c1CCCCC2 (stereo not given)	inactive
COc1ccc(C)cc1N(C(=O)c1snc(C(N)=O)c1N)C(C(=O)NC1CCCCC1)c1ccc(C)o1 (stereo not given)	inactive
CCOC(=O)c1c(N)sc(C(O)(C(F)(F)F)C(F)(F)F)c1-c1ccccc1	inactive
CNc1nc(NCc2ccccc2)c2ccccc2n1	inactive
